# Test results as given in article PMC13494018.
# Unmarked numbers belong to inactive results. The rule behind the calls is not given here.
# Target: VTCN1, Q7Z7D3
# Sequence (Q7Z7D3 whole entry): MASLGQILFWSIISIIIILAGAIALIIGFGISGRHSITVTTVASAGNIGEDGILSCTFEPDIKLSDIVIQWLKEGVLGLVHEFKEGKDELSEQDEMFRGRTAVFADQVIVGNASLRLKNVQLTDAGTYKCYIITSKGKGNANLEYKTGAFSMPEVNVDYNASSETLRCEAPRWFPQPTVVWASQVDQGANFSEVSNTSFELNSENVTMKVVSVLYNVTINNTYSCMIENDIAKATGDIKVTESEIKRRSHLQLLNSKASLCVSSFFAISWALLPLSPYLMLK
row,Binder,binding in a display sort
1,d4r5_design_ppi_37_dldesign_0_cycle0_af2pred (protein) GGAVDQVVDNVAKAVGAEAGARIRAAYEEGPEKAIATLEELAARLAAEDPELGAKAAKAARVLRSIVEDEKR,not found
2,d4r5_design_ppi_48_dldesign_0_cycle0_af2pred (protein) KAEELFKKGLELVKEGIESEDKEKGKELVKKGSVLFREGLLEKYSEEPASEVVKIAQKIHEEWEKLLEEEFKKK,not found
3,d4r5_design_ppi_48_dldesign_0_cycle1_af2pred (protein) KAEELLKKGEELMEEGINSENKEEGEKKVKEGAVYYKEGLIEKNPEEPVSEQVKKAKEIYEKYEKELKEKHEKK,not found
4,d4r5_design_ppi_53_dldesign_0_cycle0_af2pred (protein) MKEKQEEARNDAIIESAKMAGAKNPEIGKLLKKATELTLENEEGKEEAKKLIEEVAKKGEEDTAKKLEKAVEALVKKKKEEEKKKK,not found
5,d4r5_design_ppi_63_dldesign_0_cycle1_af2pred (protein) SLAEEAEKKLKEYAALRIEAGDLSEEEAKKTFKEIAKEAKELAKKLEADPNAKEVAKKAKKLAGAAESAAKAIEKA,not found
6,d4r5_design_ppi_64_dldesign_0_cycle1_af2pred (protein) AAAGTATAETIVNLREAEHILKLLEKNKNIPKEQAEVFIKDSEEIIKEVEEALKKGLVSKELAEKALEAAKKALEAAKKAYKK,not found
7,d4r5_design_ppi_66_dldesign_0_cycle1_af2pred (protein) GAAEEAAKKAKEEADKAIEAAKKGEKEGAEALLKAAKKLAEAAQKALEAAAEYPEKREEFLKLAKELRKAAKEAEEKAKAEIEAKKKA,not found
8,d4r5_design_ppi_73_dldesign_0_cycle0_af2pred (protein) MKAVEELKERAKRRLKEAEEKHKENPLKGAAQAYAAAEYVKNFAEAAAKKYPEYKEELLAAGKEYAKELEEKAKEFEEEAKKLA,not found
9,d4r5_design_ppi_122_dldesign_0_cycle1_af2pred (protein) DAEKIAKADKLMEEAKKLAATGKKRKEALEKYKEAAALYAEVDPALAKEAIAKGQEALSEGRENEAEKRLK,not found
10,d4r5_design_ppi_142_dldesign_0_cycle0_af2pred (protein) MEEKRLEALKSQVEHAGEAAEKYGKELGEEEVKKARELKEKALKASAEEARELLKELRKFGKELKKKVEAKKAA,not found
11,d4r5_design_ppi_147_dldesign_0_cycle0_af2pred (protein) SITERAKLAAEATRAAHRAEAAAKELIKLGGDKKEAEKLRKEAKKALEKAEEAAAKPEKLEELKKETEKAKKIAEEAKKELEELKK,not found
12,d4r5_design_ppi_147_dldesign_0_cycle1_af2pred (protein) SVQERARLAAKATRAAHKAKVAAKKIIELGGDKEKAKKLAKEAEKALEKAEEAMADPSKLEELKKATEEAEKLAKEALKEYEKLLA,not found
13,d4r5_design_ppi_153_dldesign_0_cycle0_af2pred (protein) LLEEVKKLSEEALKLAKEAKETGSEELREKAREKAKEALELGKKDPEALKIASEATQKMLEIWAEGKAKKNK,not found
14,d4r5_design_ppi_185_dldesign_0_cycle1_af2pred (protein) NEEALKKALEEAKKLVEEAGKKAGPEVQEKADRLIKVSERKRKLDPEAGALQGIFGAKGLEPDIDKELAKKIIEAFKKALELA,not found
15,d4r5_design_ppi_186_dldesign_0_cycle0_af2pred (protein) LEEVKEKAKEILEKAEKEMKAAKKVSEVNEIRRKGLKELAELGKSSSPEGKKIAYEKREELIEAAGEAMAKKL,not found
16,d4r5_design_ppi_186_dldesign_0_cycle1_af2pred (protein) VEEVKEKAEEVLKKATEAMKAAKTVEEVRKIRREGHKELRKLGEEGTPESKEIAYKYIEKLNEAAADAISKLL,not found
17,d4r5_design_ppi_196_dldesign_0_cycle0_af2pred (protein) ALAEAVAAAAEAAAEAAKKNEVTKPIAEKLEEISKKAKELAKEAKENPELKEKAEKEAEKLREELKKLREEAKKLIAEKKAEEAAKA,not found
18,d4r5_design_ppi_197_dldesign_0_cycle1_af2pred (protein) GKVEKEVKAAAEKAKKLVEEAKKLAESGDKETAKEGMKLAEEALKLAREAGKKAKKAGVKEELVKELEKLAEEAIEVRLDGLEVLAK,not found
19,d4r5_design_ppi_205_dldesign_0_cycle1_af2pred (protein) GEEEAKKAKEKAKKEAKELTDLVDEVAALSGAEAARAYAEKRAKNLVEKAAKEGPEAEKAAKEAAEKILKRAEEIAKAEA,not found

row,Binder,binding in a display sort
1,d4r5_design_ppi_239_dldesign_0_cycle0_af2pred (protein) MGKELQKLADEANKKAKAIAKTLKENLKLAKELSPELAKEAEAAKKALAAARLTFADDLEKGKEELKAVEKDVEALKAKIEKAAA,not found
2,d4r5_design_ppi_251_dldesign_0_cycle1_af2pred (protein) MEKLKEIEEAAKKKLEEGAKKGEEAFKKAITEANLLAASDPEYSKEARAAVKKLAKEKKKELEEKKKKEEEEKKLK,not found
3,d4r5_design_ppi_255_dldesign_0_cycle0_af2pred (protein) SEVEETKKKLAEASAELSELAAEADANPALAAAGKLAREALKKARELGKEGEENPEKALELYKKALEYAEKALKEVKALIEKAK,not found
4,d4r5_design_ppi_266_dldesign_0_cycle0_af2pred (protein) HMLKKLALEKAKEALEKAKEGLKLAKEGKLEEAAKKLQEARELKAEALSLGKKEKSIKKIIEEKAKEVKKIIKEAQKEAKKKK,not found
5,d4r5_design_ppi_266_dldesign_0_cycle1_af2pred (protein) GEEAKKALELAKKAVEEAKRGLALAKAGKLEEAAKELQKARELMAEALALGKKNPEVLEEVKKLAKEVKELIREAMEEAKKHR,not found
6,d4r5_design_ppi_284_dldesign_0_cycle1_af2pred (protein) AAAEVQAKLEAAAKKAEELAKDPALKEAAEAAAKALTAAKSLPPEEAAPALVATNNALQDARFEATEKAFK,not found
7,d4r5_design_ppi_288_dldesign_0_cycle0_af2pred (protein) MTKAENAAKILEYAAEADALGDKETAKKLRELAKKAREATAEEAKKLAKEAEKLLKEAEEKKEKEEKEEKEKKEEEEKK,not found
8,d4r5_design_ppi_292_dldesign_0_cycle0_af2pred (protein) MKAKETAKALREAVKAAQEAVKAKGEEVKPEMSKLLEEAASSDAEETKKIAEEIKKKAKEVKEEKKKEEE,not found
9,d4r5_design_ppi_292_dldesign_0_cycle1_af2pred (protein) SMAKELSEALREAVRAAREAVETRGEEVKEEMVELVYKAFDSDLEETKKIAEEIKRRAEEAREERRRRLE,not found
10,d4r5_design_ppi_300_dldesign_0_cycle0_af2pred (protein) SEVEEKAKKLVKEAAESTPEEAKKKGREVVELAKEHPEVAPVAAKAADEAAEVAKKKDKEVYIILAKTSAQLDAIAA,not found
11,d4r5_design_ppi_302_dldesign_0_cycle0_af2pred (protein) SEAEKLYAEALQYANIAKSAYEVNKEAGKEEYKEAKKYVEKLKEVDPEKGEEAEKEVEEKKAEAEKEYEKK,not found
12,d4r5_design_ppi_305_dldesign_0_cycle0_af2pred (protein) MEEKLKKEVEEALKKAEKAAKEAKASGDVKALKEAAMKANEAAAEARAYAAKSKDKETKKFAEEAAKKALELAKETVEAAKKAA,not found
13,d4r5_design_ppi_305_dldesign_0_cycle1_af2pred (protein) KEKEMKKEVKKALEEAKKAAEEAIKSGDVKKLKEAAVKAQEAATVAKYIASKAKDKEVKKEAKKAAKEALELAKKVAEEAKKAE,not found
14,d4r5_design_ppi_307_dldesign_0_cycle0_af2pred (protein) SAEKKAREESEKLREELRKKKEEAIARVKAYLAEKAKKDPSKAAEYEAKAKEVEAGGSGTATAALKEVKAEEAAEAAAKAAAA,not found
15,d4r5_design_ppi_307_dldesign_0_cycle1_af2pred (protein) GAREKAREESEKIRKELREKKKEAVAYVEAYLKKKAEANPEYAAEYEAKAEKVRNGGSGTATKALKEVKAEEAAEAAAKAAAA,not found
16,d4r5_design_ppi_312_dldesign_0_cycle1_af2pred (protein) DFEEAKKKAEEALKKLEELAKELGEEGKKLYEYAKKKFEKYSDDAASVEAAYYIIKGAYKKAEELLKEKKEKKKKEE,not found
17,d4r5_design_ppi_320_dldesign_0_cycle1_af2pred (protein) ATPEEQKKESDYFKEVQKLAKEKAEAAAADPEAKQLALNLPLAAADPEEGKKVAAQVDKRLAALKAAKAAAAA,not found
18,d4r5_design_ppi_332_dldesign_0_cycle1_af2pred (protein) DVEALVAEAVALIAGDPADAPAARAAAEAAAAALLDATLDDPAAVALLEALAAAAAANPHMADVAATLAKALATAKKIVADQKEATS,not found
19,d4r5_design_ppi_337_dldesign_0_cycle0_af2pred (protein) SHYEKAREYVKKAIKALKEGKEKEAKEYAKKAAEEIAKTDAEKAREIAKEMRKGVKEVGAGKVGGEMVALIQEARAEAAARNS,not found
